Shown are actives, neighbours in structure and some others; about 3% of the full set was active somewhere.
CF NFkB block: cystic fibrosis NF-kB activation inhibition. AID 588850. 0.86% of 360,000 active. KKLEB NF-kB-GFP reporter, PAF-induced, GFP fluorescence overnight. inhibition, % at 5 µM;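 active = at least 50% inhibition at 5 µM, scaled per plate between neutral and stimulator controls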;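 also: PAF is a Pseudomonas aeruginosa culture filtrate used as stimulus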
Peg3 promoter: Peg3 promoter activity inhibition; HeLa PEG-Prom luciferase reporter, luminescence, overnight; inhibition, % at 20 µM; 1.7% of 360,000 active; AID 588405;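 active = inhibition of at least 50% at 20 µM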
EBV LMP1 NFkB: reduces LMP1-driven NF-kappaB luciferase signal; LMP1-induced NF-kappaB luciferase reporter cells, luminescence; inhibition, % at 12.5 µM; 0.69% of 350,000 active; in the data active = inhibition above about 41%; inconclusive = no clear call, values can overlap the other calls
KKLEB cytotox: counter-screen for CF NF-kB inhibitors: cytotoxicity. 0.36% of 360,000 active. KKLEB CF airway cells viability, ATPlite luminescence, overnight; active compounds read low; cells stimulated with P. aeruginosa culture filtrate. activity change (cytotoxicity), % at 5 µM;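 active = corrected activity change at or below -50% at 5 µM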
HIF-2a inh: inhibitors of HIF-2a; 0.72% of 360,000 active; inhibition, % at 18.8 µM; 786-0 RCC cells HIF-2a reporter, luciferase luminescence, overnight; AID 624352;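 active = inhibition of the luminescence signal of 40% or more relative to plate controls, in a single-dose primary screen at 18.75 µM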
MITF TRPM1 inh: reduces MITF-dependent TRPM1 promoter luciferase signal; 0.83% of 330,000 active; SK-MEL-5 TRPM1 promoter luciferase, 24 h; inhibition, % at 12.5 µM;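 active = mean inhibition across replicates of 60% or more, whatever share of single replicates reaches that level; inconclusive = some that reach 60%, reason not given; inactive = mean inhibition across replicates below 60%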
A number is an active result; . = inactive; ? = inconclusive; / = no result given.

SMILES | CF NFkB block | Peg3 promoter | EBV LMP1 NFkB | KKLEB cytotox | HIF-2a inh | MITF TRPM1 inh
COc1ccc(C(CCNCc2ccc(N(C)C)cc2)c2ccccc2)cc1 (stereo not drawn) | . | 107 | . | . | . | .
COc1ccc(C(C)NCCC(c2ccc(OC(C)C)cc2)c2ccccc2OC)cc1 (stereo not drawn) | . | 104 | . | . | . | 92
Cc1ccc2nc(-c3cccnc3)cc(C(=O)N3CCN(c4ccc([N+](=O)[O-])cc4)CC3)c2c1 | . | 99.5 | . | . | . | .
Fc1ccc(-n2nnnc2-c2cnc(-c3cccs3)nc2C(F)(F)F)cc1 | . | 100.2 | . | . | . | .
CC1(CCC(=O)O)C(=O)CCC2C1CCC1(C)C2CCC1(C)O (stereo not drawn) | . | . | . | . | . | .
Cc1ccc(C)c2sc(NC(=O)C3CC3)nc12 | . | . | . | . | . | /
O=C(Nc1cc(Cl)cc(Cl)c1)c1ccc(Cn2c(=O)[nH]c3ccsc3c2=O)cc1 | 54 | . | . | -50 | . | /
Cc1nc(NC(=O)c2ccccc2)sc1-c1csc(Nc2ccc(C(=O)O)cc2)n1 | 66.1 | . | . | . | . | .
COc1ccc2nc(NC(=O)c3cccc(-c4cc5ccccc5oc4=O)c3)sc2c1 | 59.6 | 99.1 | . | -53.8 | . | .
C[C@]12C=CC(=O)C=C1CC[C@@H]1[C@@H]2[C@@H](O)C[C@@]2(C)[C@H]1CC[C@]2(O)C(=O)COC(=O)CCC(=O)O | 56 | . | . | . | . | .
COc1ccccc1N1CCN(CCCNC(=O)C2CCCN(c3ncnc4c3nc3n4CCCCC3)C2)CC1 (stereo not drawn) | . | . | 66 | . | . | .
COC(=O)C1=C(C(=O)OC)[C@@H]2N(C)c3ccc(OC)cc3[C@@]23C[C@@H](C(=O)OC)N(C(=O)c2ccc(Br)cc2)C3=N1 | 54.7 | 79.0 | . | . | . | .
C/C(=N\NC(=O)C(c1ccccc1)c1ccccc1)c1ccccn1 | . | 97 | . | . | . | /
NC(=O)c1ccccc1NC(=O)c1ccccc1Cl | . | . | . | . | . | .
Cc1ccc2nc(-c3ccccc3)nn2c1 | . | . | 64 | . | . | .
O=C(COC(=O)COc1ccccc1)Nc1ncc([N+](=O)[O-])s1 | . | . | . | . | . | .
Cc1cc(C)c2sc(NC(=O)C3CC3)nc2c1 | . | . | 48 | . | . | .
CCCOc1ccccc1/C=C1/C(=O)ON=C1C | . | . | . | . | . | .
C#CCOC(=O)CN1C(=O)c2cccc3cccc(c23)C1=O | . | . | . | . | . | .
O=C1C(O)=CC(=C(c2ccccc2)c2ccccc2)c2ccccc21 | . | . | . | . | . | 61.3
COCCCNC(=O)c1c(N)n(/N=C/c2cccnc2)c2nc3ccccc3nc12 | . | . | . | . | . | .
CN(C)C(=O)c1ccc(NC(=O)c2cc(-c3ccco3)nc3ccccc23)cc1 | . | . | . | . | . | .
CN(C(=O)c1ccc(NC(=O)Cc2cccc(NC(=O)C3CCN(C(=O)C4CCCC4)CC3)c2)cc1)C1CC1 | . | . | . | . | . | .
c1ccc(CCNc2nc(-c3ccccn3)nc3ccccc23)cc1 | . | . | 46.2 | . | . | .
CC(=O)c1c(C)n(-c2ccc(Br)cc2)c2ccc(O)cc12 | . | . | . | . | . | .
SMILES | CF NFkB block | Peg3 promoter | EBV LMP1 NFkB | KKLEB cytotox | HIF-2a inh | MITF TRPM1 inh
CCOc1ccccc1NC(=O)Cn1c(=O)sc2ccccc21 | . | . | 64 | . | . | .
CCCCC1CCC(C(=O)N(CC(C)C)c2c(N)n(CCCC)c(=O)[nH]c2=O)CC1 (stereo not drawn) | . | . | . | . | . | 73.9
C[C@@]12C(=O)Nc3ccc(F)cc3C(=O)N1[C@H]1c3cc(Br)ccc3OC[C@@H]1[C@@H]2c1ccccc1 | . | . | . | . | . | .
CC(=O)c1cccc(NC(=O)/C=C/c2ccc([N+](=O)[O-])s2)c1 | . | 99 | . | . | . | 92
C=CCOc1ccccc1CN(C(=O)CCl)c1ccc2c(c1)OCO2 | 92.0 | . | . | -84.7 | . | .
Oc1ccc(N=Cc2ccc(-c3cccs3)s2)cc1 | . | . | 82 | . | . | .
COc1ccccc1CNc1nc(NC(C)C)nc2ccsc12 | . | . | / | . | . | /
CCc1ccc(C(O)c2ncc(-c3ccccc3Cl)[nH]2)cc1 (stereo not drawn) | . | . | / | . | . | /
COc1nc(NCCc2ccc(OC)c(OC)c2)nc(OC)n1 | . | . | . | . | . | .
O=C1/C(=C/C=C/c2ccccc2)Oc2c1ccc(O)c2CN1CCN(CCO)CC1 | . | . | . | . | . | .
OCCCCNCc1ccc(OCc2ccc(Cl)cc2Cl)cc1 | . | 100 | . | . | . | .
CN(C)CCCN(C(=O)c1ccco1)c1nc2ccc(Br)cc2s1 | . | 51 | . | . | . | .
CCCCN1CC(COCc2ccccc2)Oc2cccc(Oc3ccc(OC)cc3)c2S1(=O)=O (stereo not drawn) | . | . | . | . | . | .
